Compounds without any hit were thinned out: in the full panel of roughly 83,000, 20% have a hit.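 The test compound was applied at a single concentration to cells in 96-well plates for 48 hours, and percent growth was recorded.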 Values without a mark were called inactive. The source made the active and inactive calls. How the source made its calls: active means growth percent below 10; inactive means the rest.

This assay concerns HL-60(TB) leukemia. Kind of assay: NCI-60 one-dose screen, 48 h (100 = growth as untreated, 0 = no growth, -100 = all killed). The note with it: 10 µM unless noted.
As to `COc1ccc(C2=NN(C(=O)c3cc(OC)c(OC)c(OC)c3)C(c3ccc(N(C)C)cc3)C2)cc1` (stereo not drawn), the growth was -18.4% (active).
As for `Cc1ccccc1NC(=O)c1sc2nc3c(cc2c1N)C(=O)CCC3`, the figure is 36%.
Regarding `COc1ccc(OC)c(C(=O)c2oc3ccc(Br)cc3c2N)c1`, the growth was -10.2% (active).
For `COc1ccc(-n2c(SCc3cc(OC)c(OC)c(OC)c3)nc3ccc(C)cc3c2=O)c(OC)c1` the value was -44.3% (active); for `CN1CC[C@H](c2c(O)cc(O)c3c(=O)cc(-c4ccccc4Cl)oc23)[C@H](O)C1`, -23.1% (active); for `COc1ccc(-c2nnc(SCC(=O)Nc3ccc(C(=O)/C=C/c4ccc(OC)c(OC)c4)cc3)o2)cc1`, 74.7%.
For the compound `CN1C(=O)/C(=C\c2nc([P+](c3ccccc3)(c3ccccc3)c3ccccc3)c(N3CCOCC3)o2)SC1=S`, the growth is -15.1% (active).
`COc1cc(/C=C/C(=O)c2cccs2)ccc1OCc1ccc(Cl)nc1`: the growth was 72.6%.
For `C[C@]12CCC(=O)C=C1CC[C@H]1[C@@H]3C[C@@H](O)[C@](O)(C(=O)CO)[C@@]3(C)C[C@H](O)[C@@]12F` the value was 98.1%.
As for `COc1cccc(/C=N\Nc2ccc([N+](=O)[O-])cn2)c1O`, the figure is 57.5%; as for `O=c1c2c(c(=O)n1O)c1c3ccc[nH]c3nc1c1nc3[nH]cccc3c12`, 81%.
For `CC(C)C1=CC2=C(C=O)C[C@@H]3[C@](C)(CCC[C@@]3(C)C(=O)OCC#CCN3CCCC3)[C@H]2CC1` the value was 54.5%.
Regarding `N#Cc1ccc([N+](=O)[O-])o1`, the growth is 108%.
